{
  "source": "paper PMC4336329",
  "about": "(PLoS ONE, 2015)",
  "note": "In all, about 310,000 compounds went through this assay and about 14,000 (4.5%) showed an effect of 50% or more. Effects have a minus sign here. This is one part of a sample in which strong results are shown more often than they occur.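 Further: peak tail current of the secondary pulse compared with the same well before compound.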",
  "data": [
    {"target": "human ether-à-go-go-related gene (hERG) potassium channel (human, UniProt Q12809)", "sequence (Q12809 whole entry, looked up)": "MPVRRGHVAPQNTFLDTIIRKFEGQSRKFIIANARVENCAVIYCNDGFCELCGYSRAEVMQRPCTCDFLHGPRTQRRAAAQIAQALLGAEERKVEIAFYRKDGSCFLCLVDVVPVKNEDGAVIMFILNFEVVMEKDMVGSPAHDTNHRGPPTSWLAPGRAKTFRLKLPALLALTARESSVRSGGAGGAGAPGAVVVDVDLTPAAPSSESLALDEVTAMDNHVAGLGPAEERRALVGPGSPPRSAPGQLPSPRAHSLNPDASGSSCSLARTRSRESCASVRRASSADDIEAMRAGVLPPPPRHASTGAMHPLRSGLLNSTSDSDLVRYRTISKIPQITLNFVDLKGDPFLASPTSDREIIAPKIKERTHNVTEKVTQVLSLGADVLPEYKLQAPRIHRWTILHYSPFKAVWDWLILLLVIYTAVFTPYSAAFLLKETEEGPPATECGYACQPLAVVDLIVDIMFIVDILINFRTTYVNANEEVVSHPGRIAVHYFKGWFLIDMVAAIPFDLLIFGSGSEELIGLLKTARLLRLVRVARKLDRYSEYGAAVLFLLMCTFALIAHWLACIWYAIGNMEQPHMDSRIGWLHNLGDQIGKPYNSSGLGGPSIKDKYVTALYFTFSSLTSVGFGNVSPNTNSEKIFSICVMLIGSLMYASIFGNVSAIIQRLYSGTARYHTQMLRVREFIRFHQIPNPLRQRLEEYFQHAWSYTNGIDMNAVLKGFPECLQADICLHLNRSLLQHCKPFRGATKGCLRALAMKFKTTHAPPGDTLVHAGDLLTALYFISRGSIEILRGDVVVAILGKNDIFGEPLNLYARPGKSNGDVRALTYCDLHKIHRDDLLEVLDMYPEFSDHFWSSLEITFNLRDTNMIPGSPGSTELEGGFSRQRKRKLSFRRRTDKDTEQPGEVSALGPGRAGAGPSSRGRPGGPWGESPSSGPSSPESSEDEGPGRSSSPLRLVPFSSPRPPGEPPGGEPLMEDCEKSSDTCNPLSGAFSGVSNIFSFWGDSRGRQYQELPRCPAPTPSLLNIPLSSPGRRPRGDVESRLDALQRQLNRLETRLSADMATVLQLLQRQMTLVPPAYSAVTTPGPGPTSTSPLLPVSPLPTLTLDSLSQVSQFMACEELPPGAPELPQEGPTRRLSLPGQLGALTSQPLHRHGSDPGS", "test": "primary screen, population patch clamp on CHO cells stably expressing hERG; higher = less effect of the substance", "units": {"hERG current change (%, negative = inhibition) at 10uM": "%"}, "values": [
      {"compound": "COC(=O)CSc1nc(N)c(C#N)c(C(C)C)c1C#N", "hERG current change (%, negative = inhibition) at 10uM": -8.45},
      {"compound": "O=C(Nc1cccnc1Cl)C1CCCN(c2ncnc3c2nc2n3CCCCC2)C1", "note": "(stereo not shown)", "hERG current change (%, negative = inhibition) at 10uM": -42},
      {"compound": "CCOC(=O)c1c(NC(=O)CSc2nnc(Cc3ccccc3)o2)sc(C(C)=O)c1C", "hERG current change (%, negative = inhibition) at 10uM": -64.8},
      {"compound": "Cc1nc(N)nc(N/N=C/c2c(F)cccc2Cl)n1", "hERG current change (%, negative = inhibition) at 10uM": 3.11},
      {"compound": "O=C(NCc1ccc2c(c1)OCO2)c1ccc2c(=O)n(C3CCCC3)c(=O)[nH]c2c1", "hERG current change (%, negative = inhibition) at 10uM": 4.61},
      {"compound": "COc1cccc(-n2c(SCC(=O)NCCC3=CCCCC3)nc3n[nH]c(C)c3c2=N)c1", "hERG current change (%, negative = inhibition) at 10uM": -58.9},
      {"compound": "Cn1nccc1CNC(=O)c1ccnn1C", "hERG current change (%, negative = inhibition) at 10uM": 14.9},
      {"compound": "Nc1ccc(NC(=O)c2ccccc2)c2c1C(=O)c1ccccc1C2=O", "hERG current change (%, negative = inhibition) at 10uM": 2.65},
      {"compound": "CCC1CCCN1Cn1cnc2c([nH]c3ccc(C)cc32)c1=O", "note": "(stereo not shown)", "hERG current change (%, negative = inhibition) at 10uM": -67.1},
      {"compound": "Cc1nc2ncccn2c1-c1csc(Nc2ccccc2)n1", "hERG current change (%, negative = inhibition) at 10uM": -54.7},
      {"compound": "O=C(Cc1ccccc1)N1CCC(c2nc(-c3ccc(F)cc3)no2)CC1", "hERG current change (%, negative = inhibition) at 10uM": -50.6},
      {"compound": "CCN(C1=NS(=O)(=O)c2ccccc21)N(CC)S(=O)(=O)c1ccc(C)cc1", "hERG current change (%, negative = inhibition) at 10uM": 19.8},
      {"compound": "Cc1nc(SCC(=O)NC2CCS(=O)(=O)C2)c2c(C)c(C)sc2n1", "note": "(stereo not shown)", "hERG current change (%, negative = inhibition) at 10uM": 6.15},
      {"compound": "Cc1ccc(C2c3[nH]c4ccccc4c3C[C@H]3C(=O)N(c4ccccc4C(=O)NCCN4CCOCC4)C(=O)N23)cc1", "note": "(stereo partly shown)", "hERG current change (%, negative = inhibition) at 10uM": -24.9},
      {"compound": "CC(C)c1ccc(N2C=Nc3ccc(C(C)C)cc3C2)cc1", "hERG current change (%, negative = inhibition) at 10uM": -9.45},
      {"compound": "COc1ccc(CNC(=O)[C@]2(C)CCC[C@@]3(C)C4CC[C@@]5(C)C[C@]4(CCC32)CC5=O)cc1", "note": "(stereo partly shown)", "hERG current change (%, negative = inhibition) at 10uM": 10.2},
      {"compound": "O=C(c1ccco1)N1N=C(c2ccco2)CC1c1ccc(Cl)cc1Cl", "note": "(stereo not shown)", "hERG current change (%, negative = inhibition) at 10uM": 11.9},
      {"compound": "Cc1ccc(Nc2nc(N)nc(CN3CCN(C(=O)c4ccco4)CC3)n2)cc1Cl", "hERG current change (%, negative = inhibition) at 10uM": -74},
      {"compound": "CC(CNC(=O)c1ccc(Br)o1)NC(=O)c1ccc(Br)o1", "note": "(stereo not shown)", "hERG current change (%, negative = inhibition) at 10uM": -0.676},
      {"compound": "CC(C)C(c1nnnn1C1CCCCC1)N1CCc2ccccc2C1", "note": "(stereo not shown)", "hERG current change (%, negative = inhibition) at 10uM": 2.91},
      {"compound": "C=CCn1cc(C(=O)NCC2CCCO2)c(=O)c2cc(S(=O)(=O)N3CCCCCC3)ccc21", "note": "(stereo not shown)", "hERG current change (%, negative = inhibition) at 10uM": -48.1},
      {"compound": "Cc1cc(C(=O)N/N=C2/CC(C)CC(C)(C)C2)c(C)o1", "note": "(stereo not shown)", "hERG current change (%, negative = inhibition) at 10uM": -8.27},
      {"compound": "COc1cc([N+](=O)[O-])ccc1NC(=O)Cc1ccc(F)cc1", "hERG current change (%, negative = inhibition) at 10uM": 0.277},
      {"compound": "CCOc1ccc2nc(SCC(=O)c3ccc(O)cc3O)sc2c1", "hERG current change (%, negative = inhibition) at 10uM": 14.5},
      {"compound": "COCCCNc1nc(-c2ccncc2)nc2ccccc12", "hERG current change (%, negative = inhibition) at 10uM": -15.5}
    ]}
  ]
}
